Records with an inconclusive call do not appear. Activity calls are given as the source filed them. Calls follow the shape of the dose curve; as a rule, active = well fitted activation curve with a large enough effect; inconclusive = small, poorly fitted or top-dose-only effect; inactive = flat fitted curve, though single readings scatter.
Experiment: qHTS for Inhibitors of Cell Surface uPA Generation: Confirmatory Assay for Cherry-picked Compounds
Details: cell surface uPA activity generation, qHTS confirmation; series mostly up to 115 µM
Outline: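 RAW 264.7 cells at 4000/well, incubated overnight, then treated with compounds. After 24 h at 37 C, viability was read by ATPlite luminescence. An increase in signal indicates blocked uPA-dependent LF entry.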

Potency, inactive:
CCOc1ccc(Cl)cc1/C=N/NC(=O)c1ccccc1
C=CCNC(=S)NCC=C
COC(C[C@H](O)[C@H](C)[C@@H](O)COCc1ccccc1)OC
COc1ccc(Cl)cc1NC(=O)CSc1nc(=O)n(CCN(C)C)c2c1CCCC2
O=C(CSC1=NS(=O)(=O)c2ccccc2N1)Nc1nccs1
CCOC(=O)N1CCN(C(=O)c2ccc3c(c2)sc2nc(-c4ccc(OC)cc4)cn23)CC1
CNS(=O)(=O)c1cc(-c2nnc(Nc3ccc(CC(N)=O)cc3)c3ccccc23)ccc1C
Cc1cc(COc2ccccc2)oc1C(=O)O
Cc1ccccc1S(=O)Cc1ccc(C(=O)N2CCN(C(=O)c3ccco3)CC2)o1 (centres undefined)
CC1(C)Oc2ccc3ccc(=O)oc3c2[C@@H](O)[C@H]1O
CCc1nc(SCC(N)=O)c2c(=O)n(C)c(=O)n(C)c2n1
CCOC(=O)N1CCN(c2c(NCCCN3CCCCCC3)c(=O)c2=O)CC1
C[C@H]1CN([C@@H](C)CO)C(=O)c2cc(NS(=O)(=O)c3ccc(Cl)cc3)ccc2O[C@@H]1CN(C)CC1CCCCC1
C[C@H](CO)N1C[C@H](C)[C@@H](CN(C)C(=O)Nc2ccccc2)Oc2c(NS(=O)(=O)c3ccccc3)cccc2C1=O
Cn1cc(SCC(=O)Nc2nccs2)c2ccccc21
Cc1cc(C)cc(NC(=O)Cc2ccc(NC3=NC4CS(=O)(=O)CC4S3)cc2)c1 (centres undefined)
COc1ccc(-n2nnnc2SCC(=O)Nc2nnc(C)s2)cc1
COc1ccc(CN2CCNC(=O)C2CC(=O)NCC2CCOCC2)cc1C (centres undefined)
COc1ccc(OC)c(NC(=O)C2CC2c2ccccc2)c1 (centres undefined)
Cc1cc(C)nc(N2N=C(C(F)(F)F)CC2=O)n1
CCOC(=O)c1c(NC(=O)CC2SC(N)=NC2=O)sc2c1CCC(C)C2 (centres undefined)
O=C(NCCOc1ccc(F)cc1)C1CCN(S(=O)(=O)c2ccccc2)CC1
CN(CC(=O)NCc1ccco1)CC(=O)Nc1c(Cl)cccc1Cl
CCSC1=NCCN1S(=O)(=O)c1ccc(Cl)cc1
COc1ccc([C@H]2CC(=O)C=C(c3ccc(CNC(=O)OC(C)(C)C)cc3)C2)cc1
Oc1ccc(/C=N/Nc2cccc(Cl)n2)c(O)c1
CCCc1nn2c(=O)cc(CSCC(=O)Nc3ccccc3)nc2s1
O=C(/C=C/c1cccc(F)c1)Nc1cc(S(=O)(=O)N2CCOCC2)ccc1Cl
COc1cc(CN2CCN(c3ncccn3)CC2)cc(OC)c1
Cn1cccc1Cc1nnc(SCC(=O)Nc2ccc3c(c2)OCCO3)n1-c1ccc(F)cc1
O=C(C[n+]1ccccc1)Nc1ccccc1C(F)(F)F
O=C(Cc1ccc(Cl)cc1)c1c[nH]c(C(=O)NCCCn2ccnc2)c1
CCCCN(CC)CCNC(=O)c1cc2cc3ccc(Cl)cc3nc2o1
COc1ccc(CNC(=O)C2(CC3CC(c4ccccc4)=NO3)CCNCC2)cc1 (centres undefined)
COc1ccc(NC(=O)c2cccnc2N2CCOCC2)cc1
CCCCNC(=O)c1cc2c(-c3ccc(Cl)cc3)nn(C)c2s1
Cc1ccc(NS(=O)(=O)c2c(C)nc3sccn3c2=O)c(C)c1
Cc1nn2c(=O)cc(CSc3nc4ccccc4[nH]3)nc2s1
O=C(C1CCN(c2nnc(N3CCCC3=O)s2)CC1)N1CCN(c2cccc(C(F)(F)F)c2)CC1

Source: PubChem BioAssay AID720519 (National Center for Advancing Translational Sciences (NCATS), 2013)
